From PubChem BioAssay AID504380 (National Center for Advancing Translational Sciences (NCATS), 2011) come the findings set out here.

The structures appear in SMILES notation. The source made the active and inactive calls. How the calls were made is not given here.

The test in a line: RT-PCR Analysis of TSH-dependent transcripts in primary cultures of human thyrocytes. The note with it: RT-PCR mRNA levels, 48 h; DIO2 mRNA change: measured here: DIO2 transcript; NIS mRNA change: measured here: NIS transcript, concentration not given here; TG mRNA change: concentration not given here; TPO mRNA change: measured here: TPO transcript, concentration not given here; TSHR mRNA change: measured here: TSHR transcript, concentration not given here. The source says: TSH is an alpha/beta heterodimeric glycoprotein hormone secreted from the anterior pituitary gland which belongs to the glycoprotein hormone family. The actions of TSH are mediated by a seven-transmembrane receptor, which upon TSH binding couples preferentially to the G-alpha (s) protein (Gs), resulting in activation of adenylate cyclase and increase in cyclic adenosine 3', 5' monophosphate (cAMP). The TSH receptor (THSR) is mainly expressed in thyroid follicular cells and regulates their growth and function. This cell based assay was conducted on a TSHR transfected HEK 293 cell line, measuring cAMP stimulation using antibody-based Homogeneous Time Resolved Fluorescence (HTRF). Our goal is to identify small molecules that will inhibit (antagonize) the thyroid-stimulating hormone receptor (TSHR), a member of the 7 transmembrane-spanning receptor (7TMR) family of cell surface receptors. TSHR-mediated hyperthyroidism is important in thyroid pathology. The development of small molecule antagonists of TSHR may lead to therapeutic approaches for TSHR-mediated hyperthyroidism caused by constitutively activating mutations or stimulating auto-antibodies associated with Graves' disease. Graves' disease is the leading cause of hyperthyroidism and is caused by autoantibodies that stimulate TSHR (TsAbs) causing thyroid growth and unregulated overproduction of thyroid hormones and existing treatments have liabilities (agranulocytosis). In addition, TSHRs are known to be expressed in multiple extrathyroidal tissues including bone, brain, kidney, testis, fat and cells of the immune system but the role of the TSHR in these tissues is not clear. Therefore, TSHR antagonists/inverse agonists could be used as probes of extrathyroidal TSHR function. Finally, TSHR inverse agonists, which are a subclass of antagonists that inhibit agonist-independent (or basal or constitutive) TSHR signaling, could be used to inhibit TSH-independent signaling in patients with recurrent or metastatic thyroid cancer who are receiving thyroid hormone to suppress TSH. This assays looks for effects on TSH-dependent functions in primary human thyrocytes. Total RNA is purified using RNeasy Micro kits. RT-PCR is performed in 25-ul reactions using cDNA prepared from 100 ng or less of total RNA and Universal PCR Master Mix (Applied Biosystems). mRNA levels are measured using primers and probes from Applied Biosystems. Quantitative RT-PCR results are normalized to GAPDH to correct for differences in RNA input.
Thyroid tissue samples were collected from normal thyroid tissue from patients undergoing total thyroidectomy for thyroid cancer at the National Institutes of Health Clinical Center. Surgical specimens were maintained in Hanks' balanced salt solution (HBSS) on ice, minced into small pieces, and digested with 3 mg/ml collagenase type IV (Life Technologies). Monodispersed cells were plated in 10 ml DMEM with 10% FBS in 10-cm tissue culture dishes and incubated at 37C in a humidified5%CO2 incubator, and after 24 h, the primary cultures of adherent thyroid cells were obtained. For determination of thyroglobulin (TG), thyroid peroxidase (TPO), TSHR, sodium iodide symporter (NIS), or deiodinase type 2 (DIO2) mRNAexpression, thyrocytes were seeded into 12-well plates at a density of 1 x 10^5 cells per well. The cells were incubated in DMEM with 2% FBS and 1 mM 3-isobutyl-1-methylxanthine (IBMX) for 48 h in the presence or absence of compound.
Regarding `COc1ccc(C2Nc3ccccc3C(=O)N2Cc2ccco2)cc1COc1c(C)cccc1C` (stereo not given), the NIS mRNA change was -35%, the TSHR mRNA change was -33%, the TG mRNA change was -71% (active) and the DIO2 mRNA change came out at 0%. Besides, the TPO mRNA change is -40%.
